Experiments:
Assay in all cases: log2 ratio of Biotin-Ahx-Ub-VS probe labelling (fragment/DMSO); higher = less target engagement (more negative = stronger competition), active = hit call of the paper (q ≤ 0.05, log2 ratio ≤ -1)
Conditions in all cases: compound concentration: 200 uM; treatment time: 3 h
[1] = biological target: USP34 (UniProt Q70CQ2)
Method in brief: (§1)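 Triplicate samples of HEK293T lysate, 495 µg each, received fragment at 200 µM or vehicle for 3 h, followed by Biotin-Ahx-Ub-VS (0.5 µM final) for 1 h. After NeutrAvidin enrichment of labelled DUBs and LysC/trypsin digestion, peptides were run by diaPASEF LC-MS/MS. The values are average log2 fragment/vehicle ratios from global-median-normalised Spectronaut label-free quantities, tested by unpaired t-test on proteins having ≥2 unique peptides.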

[2] = biological target: T1, USP36 (UniProt Q9P275)
T1 sequence (whole entry): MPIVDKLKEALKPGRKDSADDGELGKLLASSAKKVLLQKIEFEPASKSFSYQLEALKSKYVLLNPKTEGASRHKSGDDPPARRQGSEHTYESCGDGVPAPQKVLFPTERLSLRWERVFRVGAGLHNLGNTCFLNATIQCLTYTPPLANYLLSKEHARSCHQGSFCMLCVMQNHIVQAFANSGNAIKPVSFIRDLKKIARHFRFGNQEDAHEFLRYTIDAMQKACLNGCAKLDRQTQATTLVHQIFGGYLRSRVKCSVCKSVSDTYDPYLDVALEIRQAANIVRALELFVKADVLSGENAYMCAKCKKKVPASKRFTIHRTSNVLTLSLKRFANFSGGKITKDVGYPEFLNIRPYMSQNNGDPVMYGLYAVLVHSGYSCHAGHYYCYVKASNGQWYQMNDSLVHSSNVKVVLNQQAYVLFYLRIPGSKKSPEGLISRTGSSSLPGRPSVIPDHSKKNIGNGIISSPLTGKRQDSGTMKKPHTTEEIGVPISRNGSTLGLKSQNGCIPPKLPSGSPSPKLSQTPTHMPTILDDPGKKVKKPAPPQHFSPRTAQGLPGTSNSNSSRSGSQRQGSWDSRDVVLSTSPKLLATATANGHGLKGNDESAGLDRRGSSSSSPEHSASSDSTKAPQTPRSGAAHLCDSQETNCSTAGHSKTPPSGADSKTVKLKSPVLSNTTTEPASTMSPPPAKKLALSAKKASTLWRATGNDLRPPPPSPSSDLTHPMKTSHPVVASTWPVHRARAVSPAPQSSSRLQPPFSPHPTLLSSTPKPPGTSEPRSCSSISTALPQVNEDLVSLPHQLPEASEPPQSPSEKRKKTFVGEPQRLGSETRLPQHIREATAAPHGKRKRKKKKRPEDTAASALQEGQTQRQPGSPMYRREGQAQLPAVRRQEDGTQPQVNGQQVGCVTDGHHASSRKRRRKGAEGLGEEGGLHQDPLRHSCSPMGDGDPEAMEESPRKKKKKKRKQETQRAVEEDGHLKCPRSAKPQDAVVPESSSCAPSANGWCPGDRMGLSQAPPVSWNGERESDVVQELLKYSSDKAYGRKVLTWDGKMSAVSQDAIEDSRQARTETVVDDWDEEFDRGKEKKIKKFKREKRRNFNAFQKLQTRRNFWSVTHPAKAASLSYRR
Method in brief: as §1

[3] = biological target: T2, USP38 (UniProt Q8NB14)
T2 sequence (whole entry): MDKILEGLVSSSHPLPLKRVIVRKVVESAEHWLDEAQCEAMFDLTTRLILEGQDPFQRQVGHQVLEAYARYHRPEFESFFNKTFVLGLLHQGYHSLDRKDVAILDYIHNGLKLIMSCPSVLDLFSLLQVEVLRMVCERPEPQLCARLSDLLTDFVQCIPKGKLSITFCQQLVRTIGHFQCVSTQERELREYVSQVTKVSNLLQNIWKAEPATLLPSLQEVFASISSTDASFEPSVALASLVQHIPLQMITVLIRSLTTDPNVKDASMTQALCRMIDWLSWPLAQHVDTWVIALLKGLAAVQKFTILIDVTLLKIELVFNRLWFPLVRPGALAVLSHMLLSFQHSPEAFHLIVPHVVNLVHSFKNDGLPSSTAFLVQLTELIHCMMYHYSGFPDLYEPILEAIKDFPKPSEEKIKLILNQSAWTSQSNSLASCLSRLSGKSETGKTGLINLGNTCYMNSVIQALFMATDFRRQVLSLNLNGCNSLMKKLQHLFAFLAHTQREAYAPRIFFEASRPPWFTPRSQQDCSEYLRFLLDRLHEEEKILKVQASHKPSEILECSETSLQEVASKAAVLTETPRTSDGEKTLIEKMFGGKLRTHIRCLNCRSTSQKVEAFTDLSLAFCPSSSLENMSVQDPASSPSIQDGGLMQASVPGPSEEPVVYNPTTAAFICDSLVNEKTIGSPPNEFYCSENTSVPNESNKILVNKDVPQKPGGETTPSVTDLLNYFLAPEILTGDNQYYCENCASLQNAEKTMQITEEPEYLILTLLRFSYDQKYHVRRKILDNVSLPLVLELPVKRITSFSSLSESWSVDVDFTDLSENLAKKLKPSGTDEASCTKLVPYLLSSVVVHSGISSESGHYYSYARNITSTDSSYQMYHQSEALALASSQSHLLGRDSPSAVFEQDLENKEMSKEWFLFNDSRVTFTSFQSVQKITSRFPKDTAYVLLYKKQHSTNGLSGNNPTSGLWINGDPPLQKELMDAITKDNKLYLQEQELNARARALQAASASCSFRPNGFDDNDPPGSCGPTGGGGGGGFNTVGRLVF
Method in brief: as §1

[4] = biological target: T3, USP39 (UniProt Q53GS9)
T3 sequence (whole entry): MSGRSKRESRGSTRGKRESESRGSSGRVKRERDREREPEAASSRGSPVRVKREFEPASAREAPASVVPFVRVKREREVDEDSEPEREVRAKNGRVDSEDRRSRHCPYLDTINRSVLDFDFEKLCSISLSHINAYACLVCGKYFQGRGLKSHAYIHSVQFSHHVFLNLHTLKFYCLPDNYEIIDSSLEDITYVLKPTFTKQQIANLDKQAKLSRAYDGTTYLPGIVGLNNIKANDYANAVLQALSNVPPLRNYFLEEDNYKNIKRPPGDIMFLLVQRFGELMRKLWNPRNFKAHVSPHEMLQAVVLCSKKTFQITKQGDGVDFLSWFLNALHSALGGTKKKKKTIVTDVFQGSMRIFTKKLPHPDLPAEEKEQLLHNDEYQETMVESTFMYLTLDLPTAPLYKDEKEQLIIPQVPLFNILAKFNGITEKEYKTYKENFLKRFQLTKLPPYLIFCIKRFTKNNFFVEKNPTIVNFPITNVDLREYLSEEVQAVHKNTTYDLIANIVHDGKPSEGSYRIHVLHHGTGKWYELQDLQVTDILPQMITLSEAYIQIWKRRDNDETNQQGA
Method in brief: as §1

[5] = biological target: T4, USP4 (UniProt Q13107)
T4 sequence (whole entry): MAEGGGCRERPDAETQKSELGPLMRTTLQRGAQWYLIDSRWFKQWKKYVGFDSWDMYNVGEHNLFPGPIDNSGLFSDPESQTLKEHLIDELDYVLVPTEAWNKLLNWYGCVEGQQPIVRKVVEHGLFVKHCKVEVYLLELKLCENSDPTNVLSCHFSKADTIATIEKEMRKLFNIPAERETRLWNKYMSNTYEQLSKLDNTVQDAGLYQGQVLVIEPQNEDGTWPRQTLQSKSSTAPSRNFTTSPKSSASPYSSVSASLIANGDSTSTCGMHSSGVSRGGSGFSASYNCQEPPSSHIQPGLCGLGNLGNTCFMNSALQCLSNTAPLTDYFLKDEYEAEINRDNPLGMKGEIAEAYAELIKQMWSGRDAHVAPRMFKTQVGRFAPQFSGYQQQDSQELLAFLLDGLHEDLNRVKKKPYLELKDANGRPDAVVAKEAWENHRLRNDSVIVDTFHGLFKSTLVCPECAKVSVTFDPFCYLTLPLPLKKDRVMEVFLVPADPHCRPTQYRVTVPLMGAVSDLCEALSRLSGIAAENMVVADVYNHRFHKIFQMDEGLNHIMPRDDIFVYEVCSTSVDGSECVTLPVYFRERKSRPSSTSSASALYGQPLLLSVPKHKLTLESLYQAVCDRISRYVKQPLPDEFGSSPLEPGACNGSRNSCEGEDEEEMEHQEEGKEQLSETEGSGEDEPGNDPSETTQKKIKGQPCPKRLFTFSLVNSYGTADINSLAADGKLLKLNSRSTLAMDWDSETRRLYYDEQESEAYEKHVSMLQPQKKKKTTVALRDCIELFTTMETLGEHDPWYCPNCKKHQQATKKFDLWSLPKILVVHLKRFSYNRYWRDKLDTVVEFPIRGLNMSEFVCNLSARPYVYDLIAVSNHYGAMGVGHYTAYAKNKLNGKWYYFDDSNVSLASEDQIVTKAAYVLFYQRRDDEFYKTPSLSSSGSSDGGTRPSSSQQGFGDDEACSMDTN
Method in brief: as §1

Measured: log2 ratio of Biotin-Ahx-Ub-VS probe labelling

USP34, sequence (Q70CQ2 whole entry, the tested form may be a part): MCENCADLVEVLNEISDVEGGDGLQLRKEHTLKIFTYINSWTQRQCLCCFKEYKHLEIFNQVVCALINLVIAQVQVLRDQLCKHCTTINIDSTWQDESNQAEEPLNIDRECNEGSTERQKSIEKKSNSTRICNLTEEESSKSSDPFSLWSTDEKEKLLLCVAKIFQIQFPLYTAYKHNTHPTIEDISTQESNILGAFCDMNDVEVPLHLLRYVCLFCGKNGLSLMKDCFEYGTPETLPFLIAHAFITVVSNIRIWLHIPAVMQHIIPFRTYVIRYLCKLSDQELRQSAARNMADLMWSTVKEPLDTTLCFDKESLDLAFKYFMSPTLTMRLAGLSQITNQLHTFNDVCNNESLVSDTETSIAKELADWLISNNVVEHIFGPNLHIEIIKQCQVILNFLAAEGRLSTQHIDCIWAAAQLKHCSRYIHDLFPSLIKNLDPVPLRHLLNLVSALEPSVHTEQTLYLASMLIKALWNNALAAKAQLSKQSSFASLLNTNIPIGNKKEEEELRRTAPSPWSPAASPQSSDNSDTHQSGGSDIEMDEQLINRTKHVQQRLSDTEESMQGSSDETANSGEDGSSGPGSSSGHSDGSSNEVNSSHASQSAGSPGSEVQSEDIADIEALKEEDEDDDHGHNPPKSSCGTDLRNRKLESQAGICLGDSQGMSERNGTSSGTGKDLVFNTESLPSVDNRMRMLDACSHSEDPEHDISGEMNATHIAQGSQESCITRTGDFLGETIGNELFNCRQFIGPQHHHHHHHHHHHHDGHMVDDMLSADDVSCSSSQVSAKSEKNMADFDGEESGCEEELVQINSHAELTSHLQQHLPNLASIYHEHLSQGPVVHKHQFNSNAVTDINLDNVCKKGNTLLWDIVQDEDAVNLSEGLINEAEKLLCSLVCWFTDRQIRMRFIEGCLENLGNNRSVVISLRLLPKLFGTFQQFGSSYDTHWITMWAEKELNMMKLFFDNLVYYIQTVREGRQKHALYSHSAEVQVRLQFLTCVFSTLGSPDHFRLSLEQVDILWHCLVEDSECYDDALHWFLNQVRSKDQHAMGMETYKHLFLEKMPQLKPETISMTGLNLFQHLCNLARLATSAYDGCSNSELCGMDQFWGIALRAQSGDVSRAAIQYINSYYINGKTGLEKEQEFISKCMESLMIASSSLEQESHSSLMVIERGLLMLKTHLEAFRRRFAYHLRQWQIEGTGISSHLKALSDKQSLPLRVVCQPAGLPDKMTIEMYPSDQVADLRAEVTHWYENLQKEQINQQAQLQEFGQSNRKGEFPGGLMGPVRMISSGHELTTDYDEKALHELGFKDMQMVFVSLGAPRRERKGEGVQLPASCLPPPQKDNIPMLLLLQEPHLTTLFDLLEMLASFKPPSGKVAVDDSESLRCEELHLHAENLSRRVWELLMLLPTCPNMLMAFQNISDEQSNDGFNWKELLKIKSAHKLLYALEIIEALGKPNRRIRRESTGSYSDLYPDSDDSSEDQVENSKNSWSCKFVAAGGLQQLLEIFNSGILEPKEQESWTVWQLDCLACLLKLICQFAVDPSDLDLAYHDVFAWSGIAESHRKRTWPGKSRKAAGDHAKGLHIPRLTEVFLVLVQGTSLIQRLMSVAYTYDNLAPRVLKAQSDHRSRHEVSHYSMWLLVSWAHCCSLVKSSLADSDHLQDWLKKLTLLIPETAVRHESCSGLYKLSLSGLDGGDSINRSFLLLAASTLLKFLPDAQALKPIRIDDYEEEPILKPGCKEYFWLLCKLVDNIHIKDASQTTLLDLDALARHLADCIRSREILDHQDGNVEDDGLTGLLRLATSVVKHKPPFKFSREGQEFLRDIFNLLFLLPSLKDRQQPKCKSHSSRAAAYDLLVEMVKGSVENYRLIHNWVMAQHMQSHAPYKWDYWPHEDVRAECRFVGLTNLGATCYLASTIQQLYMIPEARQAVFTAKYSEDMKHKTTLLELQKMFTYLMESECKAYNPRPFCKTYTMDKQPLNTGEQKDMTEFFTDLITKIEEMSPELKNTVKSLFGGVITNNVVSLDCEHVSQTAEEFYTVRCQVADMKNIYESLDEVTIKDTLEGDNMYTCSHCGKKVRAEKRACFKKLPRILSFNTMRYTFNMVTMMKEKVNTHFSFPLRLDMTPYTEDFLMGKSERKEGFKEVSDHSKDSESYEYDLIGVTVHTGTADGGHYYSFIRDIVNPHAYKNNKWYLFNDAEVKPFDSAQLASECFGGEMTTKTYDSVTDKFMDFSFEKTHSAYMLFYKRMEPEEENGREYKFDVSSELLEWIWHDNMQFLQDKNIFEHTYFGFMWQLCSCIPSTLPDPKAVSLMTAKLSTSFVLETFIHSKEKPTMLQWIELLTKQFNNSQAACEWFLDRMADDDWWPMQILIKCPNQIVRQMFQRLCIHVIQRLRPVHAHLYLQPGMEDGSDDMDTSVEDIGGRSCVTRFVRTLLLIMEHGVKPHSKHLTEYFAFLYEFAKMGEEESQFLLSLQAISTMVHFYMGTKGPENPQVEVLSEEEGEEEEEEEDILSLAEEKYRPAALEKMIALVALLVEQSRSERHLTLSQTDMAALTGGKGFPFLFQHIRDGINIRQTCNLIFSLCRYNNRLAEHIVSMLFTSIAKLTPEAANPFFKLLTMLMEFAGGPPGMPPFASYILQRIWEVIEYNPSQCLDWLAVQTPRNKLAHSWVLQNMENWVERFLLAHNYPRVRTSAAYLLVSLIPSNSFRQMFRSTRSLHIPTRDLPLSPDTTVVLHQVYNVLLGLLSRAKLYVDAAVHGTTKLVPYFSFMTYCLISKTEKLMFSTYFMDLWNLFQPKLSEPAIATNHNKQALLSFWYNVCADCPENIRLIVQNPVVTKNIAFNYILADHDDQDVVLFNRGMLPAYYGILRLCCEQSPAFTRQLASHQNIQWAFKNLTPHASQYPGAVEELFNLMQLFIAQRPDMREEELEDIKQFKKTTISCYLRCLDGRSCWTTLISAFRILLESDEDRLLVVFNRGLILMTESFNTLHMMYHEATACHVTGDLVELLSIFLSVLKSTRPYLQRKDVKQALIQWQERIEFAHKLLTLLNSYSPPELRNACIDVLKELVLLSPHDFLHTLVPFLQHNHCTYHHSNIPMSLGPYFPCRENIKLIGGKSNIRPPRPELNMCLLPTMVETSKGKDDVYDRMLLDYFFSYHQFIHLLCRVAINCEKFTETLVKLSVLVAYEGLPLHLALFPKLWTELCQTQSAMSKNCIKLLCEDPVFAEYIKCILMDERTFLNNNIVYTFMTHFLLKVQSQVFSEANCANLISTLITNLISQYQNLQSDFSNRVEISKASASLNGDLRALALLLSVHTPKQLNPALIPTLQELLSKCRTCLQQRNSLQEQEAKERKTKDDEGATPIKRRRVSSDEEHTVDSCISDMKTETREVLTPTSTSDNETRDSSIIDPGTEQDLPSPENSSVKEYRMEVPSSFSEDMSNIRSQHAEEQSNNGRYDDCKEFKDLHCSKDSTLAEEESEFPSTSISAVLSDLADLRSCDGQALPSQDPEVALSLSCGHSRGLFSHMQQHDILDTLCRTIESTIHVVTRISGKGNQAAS

CNC(=O)C1CCN(C(=O)CCl)CC1
inactive: [1] -0.0658 | [2] -0.083 | [3] 0.119 | [4] 0.229 | [5] -0.146

From the supplement of paper PMC11732987, “Enantioselective OTUD7B fragment discovery through chemoproteomics screening and high-throughput optimisation” (Communications Chemistry, 2025)
